Rows were chosen to be rich in hits. Some 4.2% of all compounds tested hit in one or more screens of this group.
RecA intein inh – blocks M. tuberculosis RecA intein splicing | P9WHJ3 | cell-free RecA intein splicing, fluorescence | inhibition, % (test concentration not listed) | actives 0.75% (n = 290,000) | AID 2221; in the data active = inhibition above about 30%;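 note: 0% = vehicle wells and 100% = reference inhibitor control wells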
Target sequence (P9WHJ3 whole entry, looked up): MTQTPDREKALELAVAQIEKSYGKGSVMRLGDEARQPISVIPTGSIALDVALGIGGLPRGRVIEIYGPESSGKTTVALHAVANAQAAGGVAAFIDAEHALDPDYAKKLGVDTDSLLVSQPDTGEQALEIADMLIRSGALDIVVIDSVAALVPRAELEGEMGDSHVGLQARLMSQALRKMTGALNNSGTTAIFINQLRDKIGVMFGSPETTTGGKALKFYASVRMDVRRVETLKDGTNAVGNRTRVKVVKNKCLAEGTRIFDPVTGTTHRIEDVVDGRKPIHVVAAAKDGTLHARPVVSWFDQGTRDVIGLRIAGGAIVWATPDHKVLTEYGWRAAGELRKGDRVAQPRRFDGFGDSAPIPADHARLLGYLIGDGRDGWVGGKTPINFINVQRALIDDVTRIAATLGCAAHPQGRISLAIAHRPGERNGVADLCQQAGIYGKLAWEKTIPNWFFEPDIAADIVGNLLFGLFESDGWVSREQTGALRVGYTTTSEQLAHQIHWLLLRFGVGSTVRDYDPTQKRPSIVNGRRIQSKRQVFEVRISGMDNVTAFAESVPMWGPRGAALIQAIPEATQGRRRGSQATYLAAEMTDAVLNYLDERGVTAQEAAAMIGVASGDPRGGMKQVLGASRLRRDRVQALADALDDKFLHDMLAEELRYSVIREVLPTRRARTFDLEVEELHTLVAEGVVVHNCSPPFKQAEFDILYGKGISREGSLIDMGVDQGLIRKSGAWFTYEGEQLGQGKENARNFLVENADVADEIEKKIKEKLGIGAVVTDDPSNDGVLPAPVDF
GDH-TPI inh – GDH-TPI coupled enzyme inhibition counter-screen. actives 1.2% (n = 360,000). inhibition, % at 4.8 µM. GDH-TPI coupled enzyme counterscreen, NADH absorbance. AID 588335; in the data active = inhibition above about 30%;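 note: 0% = DMSO wells and 100% = wells lacking the enzyme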
FBA Mtb inh – Mtb fructose-bisphosphate aldolase inhibition | AID 588726 | P9WQA3 | purified M. tuberculosis FBA, fluorescence read-out | actives 2.3% (n = 360,000) | inhibition, % at 1 µM; in the data active = inhibition above about 27%;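 note: 0% = vehicle and 100% = reference inhibitor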
PrPC surface inh – inhibitors of human cell surface prion protein PrPC; P04156; TR-FRET read-out; inhibition, % at 13.8 µM; actives 0.43% (n = 370,000); AID 720596; in the data active = inhibition above about 24%; note: 0% = median of the test wells and 100% = reference compound wells
BJeLR lethal – kills HRASV12-expressing BJeLR cells; BJeLR (HRASV12) viability, CellTiter-Glo ATP luminescence, 48 h; inhibition, % (test concentration not listed); actives 0.17% (n = 300,000); in the data active = inhibition above about 50%
An asterisk follows results filed as active; x = no result given; + = active, no number.

SMILES	RecA intein inh	GDH-TPI inh	FBA Mtb inh	PrPC surface inh	BJeLR lethal
C/C(=N\Nc1ccc(Cl)c(C(=O)O)c1)c1cc2ccccc2o1	x	31*	-1	-3	2
C[C@H](O)[C@@H]1CN2CCc3c([nH]c4c(-c5ccc6c(c5)OCO6)cccc34)[C@@H]2C[C@@H]1N(C)C(=S)NCCc1ccccc1	x	x	x	-2	x
CCN(Cc1ccccc1)C(=O)C1C2C=CC3(CN(Cc4ccccc4)C(=O)C13)O2 (stereo not given)	x	x	x	9	x
CCCc1cc(=O)oc2cc(C)cc(OCC(=O)N[C@@H](CSCc3ccccc3)C(=O)O)c12	-3	6	39*	0	-4
C=CCN(C(=O)[C@@H](C1CC1)[C@@H](O)c1ccc(Cl)cc1)c1ccccc1	x	x	x	4	x
COc1ccc(-c2cc(=NCC(=O)O)c3ccccc3o2)cc1	-80	28	+	x	-7
O=C(COc1ccccc1C(=O)NCc1ccccc1)Nc1ccc(I)cc1	x	x	x	2	x
O=C(Nc1cccc(-c2cnc3ccccc3n2)c1)c1ccccc1	-1	23	0	-3	0
CCCc1[nH]nc2c1C1(C(=O)N(C(C)C)c3ccccc31)C(C#N)=C(N)O2 (stereo not given)	4	-2	0	-6	3
CCC(C)NC(=O)c1c(N)n(Cc2ccc3c(c2)OCO3)c2nc3ccccc3nc12 (stereo not given)	41*	20	20	-3	-14
O=C(Oc1ccc2ccc(=O)oc2c1)c1ccco1	-1	4	+	-3	2
Cc1ccc(-c2nc3nc4ccccc4nc3n2Cc2ccco2)cc1	3	46*	14	-6	-1
CCCCn1c(N)c(N(CC(C)C)C(=O)COC(=O)c2ccccc2NCCO)c(=O)[nH]c1=O	-6	3	125*	1	2
C[C@@H]1ON(C)[C@H]2C[C@H]3c4[nH]c5cccc(-c6cccc(F)c6)c5c4CCN3C(=O)[C@@H]12	x	x	x	7	x
NC(=O)c1ccc(N2CCN(c3ccc(O)cc3)CC2)c([N+](=O)[O-])c1	-3	7	-2	-35	7
C=CCNC(=O)N1CCC(c2nc3ccc(Cl)cc3[nH]2)CC1	x	x	x	5	x
COc1cc(N/N=C/c2ccccc2O)ncn1	-3	47*	3	-2	-6
COc1ccc(/C=C/C(=O)c2ccc([N+](=O)[O-])o2)cc1	-11	1	-1	0	14
CCN(CC)c1ccc(/C=N/NC(=O)c2cccc(S(=O)(=O)Nc3ccccc3OC)c2)c(O)c1	-12	13	-6	21	60*
COC(=O)C[C@@H]1CC[C@H]2[C@@H](COc3ccc(NC(=O)NC(C)C)cc3C(=O)N2C)O1	x	x	x	12	x
COc1ccc(-c2cc(C#N)nc(Cl)n2)cc1	40*	22	9	-8	-1
COc1ccc(NC(=O)c2ccc(-c3ccc(C(C)=O)cc3)o2)cn1	x	32*	19	-1	x
COC(=O)c1c(N)n(CCCN2CCOCC2)c2nc3ccccc3nc12	-138	2	158*	-7	-3
C=CCn1c(=NC(=O)c2cccc(N3C(=O)CCC3=O)c2)sc2cccc(OC)c21	-1	42*	3	4	-18
COC(=O)C1=C(C)N(Cc2ccccc2C(F)(F)F)C(=NCc2ccc(OC)cc2)NC1CCc1ccccc1 (stereo not given)	x	x	x	-1	x
SMILES	RecA intein inh	GDH-TPI inh	FBA Mtb inh	PrPC surface inh	BJeLR lethal
CCCc1nc2ccccc2c(=O)n1/N=C/c1ccc(O)cc1	-3	35*	-2	-4	-6
COC(c1ccccc1)c1nnc(CCC(=O)N(C)CCOc2ccccc2)o1 (stereo not given)	0	-5	0	-5	3
O=C(NCC1CCCO1)c1coc2nc3ccccc3nc12 (stereo not given)	-9	9	126*	-8	-4
COCCCNC(=O)C[C@H]1C[C@@]2(C(=O)OC)C(=C[C@H](C(C)C)O[C@@H]2C2CC2)N(Cc2ccco2)C1=O	x	x	x	-1	x
COc1ccc(-c2cc(=O)c3c(O)cc(O)cc3o2)cc1	x	34*	2	-4	x
O=C1OC(c2ccccc2)=N/C1=C\N1CCCCC1	4	41*	-3	-4	-6
COC(=O)[C@H](Cc1ccccc1)NP(=O)(OC)[C@@H](C)NC(=O)OCc1ccccc1 (stereo not given in full)	x	x	x	3	x
N#Cc1c(-c2ccc(Cl)cc2)c(C#N)c(=O)n(N)c1N	3	33*	-4	-4	2
COc1ccc2oc(C(=O)OCC(=O)N(C)CC(=O)Nc3ccc(C)cc3)c(C)c2c1	5	6	17	11	6
O=C(Cn1nc(-c2ccccc2)ccc1=O)NCCc1ccc(F)cc1	x	x	x	-5	x
Cc1nn2cnnc2c(C)c1Cc1c(F)cccc1Cl	1	-3	141*	5	-9
C=CCN(Cc1ccc2c(c1)OCO2)C(C#Cc1ccccc1)c1ccccc1C(F)(F)F (stereo not given)	x	x	x	-3	x
CCn1cc(C(=O)N2CCN(Cc3ccc(C)cc3)CC2)c(=O)c2ccc(C)nc21	x	x	x	-3	x
O=C(CSC1=NCCS1)Nc1ccc(S(=O)(=O)NC2CCCCC2)cc1	42*	6	-3	6	-1
N=c1c(C(=O)NCc2ccc(F)cc2)cc2c(=O)n3ccccc3nc2n1CCCN1CCOCC1	x	7	113*	-22	x
O=C(NC1CCCCN(Cc2ccc(Cl)cc2)C1=O)c1cccc([N+](=O)[O-])c1 (stereo not given)	x	x	x	-10	x
CCN(CC)CCNc1c2c(c(C#N)c3nc4ccccc4n13)CCCC2	-81	10	11	-3	2
COC(=O)C1CN(C2CC2)CCS(=O)(=O)N1Cc1cn(Cc2ccc(C)cc2)nn1 (stereo not given)	x	x	x	6	x
O=C1Nc2ccccc2/C1=C/c1cnc[nH]1	3	31*	-6	-17	-4
COc1ccc2nc(-c3ccc(Cl)cc3)cc(C(=O)O)c2c1	0	13	+	-3	1
O=S1(=O)c2ccc(Br)cc2OC[C@@H](Cc2ccccc2)N1Cc1cn(CC2CCCCC2)nn1	x	x	x	12	x
Clc1ccc(C2=CC(c3ccco3)n3ncnc3N2)cc1 (stereo not given)	-383	30	38*	-7	11
C=CC[C@@H]1NN2C(=O)[C@@H](C)[C@@H]3c4ccccc4C=NN3[C@@H]2c2ccccc21	x	x	x	-9	x
CCOC(=O)N1CCC(Nc2nc3ccccc3nc2NS(=O)(=O)c2ccc(Cl)cc2)CC1	-3	42*	5	1	3
O=C(Nc1ccc(F)cc1)OCc1cn(Cc2cccc(Cl)c2)nn1	x	x	x	9	x
SMILES	RecA intein inh	GDH-TPI inh	FBA Mtb inh	PrPC surface inh	BJeLR lethal
N#Cc1c(-c2c(Cl)cccc2Cl)noc1/C=C/Nc1ccc(C(=O)O)cc1	-12	21	8	5	1
Cn1c(C(C#N)C(=O)c2ccco2)nc2ccccc21 (stereo not given)	1	33*	4	4	-2
CCOC(=O)[C@@]12CCC3=C1N(CCC3)C(=O)[C@H](CC(=O)NCc1ccc(C)o1)C2	x	x	x	-2	x
COc1ccc(-c2cc(=Nc3cccc(C(=O)O)c3)c3cc(C)ccc3o2)cc1	10	22	+	4	8
N#CCC[C@H]1CC[C@]2(CCCN(Cc3cccc4ccccc34)C2)O1	x	x	x	-2	x
Cc1cc(C)cc(-n2c3ccc(NC(=S)NC4CCCCC4)cc3c(=O)n2C)c1	x	3	12	0	x
CN(Cc1ccccc1)C(=O)OCc1cn(Cc2ccccc2C(F)(F)F)nn1	x	x	x	3	x

Assay outcomes (PubChem)
